Experimental data: PubChem BioAssay AID2685 (National Center for Advancing Translational Sciences (NCATS), 2010)
The whole screen tested about 320,000 compounds, of which about 2,100 (0.66%) were called active. Another 53% or so got no clear call; they are omitted. The call rests on the fitted dose curve; in most records, active means well fitted inhibition curve with a large enough effect in the signal ratio, with a control signal flat (not every such curve was filed as active); inconclusive means small, poorly fitted or top-dose-only effect, or effect the other way, or a change in a side signal; inactive means flat fitted curve, though single readings scatter; the % refers to the signal ratio. Only a selection was taken, and actives are over-represented in it overall.
Potency means the concentration at half of the fitted maximal effect.

Test: qHTS Assay for Lipid Storage Modulators in Drosophila S3 Cells;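 on cell number change: cells counted by Cell Tracker Red CMTPX staining in the red channel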; on lipid storage change, negative = inhibition: on the % scale 0 is the no-effect control and ±100 the full control effect
Conditions: BODIPY lipid droplet fluorescence, 18-24 h, cells fed with added oleic acid; cell number change: measured here: cell count max response; series mostly up to 46.1 µM; lipid storage change, negative = inhibition: at the top concentration
How it was run: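 Drosophila S3 cells loaded with oleic acid (400 uM, as added) and compounds at several concentrations; lipid droplets imaged by 488-nm laser-scanning cytometry, 500–530 nm intensity and object ratio to cell channel. Percent activity normalized to 20 uM Triacsin C.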
With `CCOc1ccc(S(=O)(=O)NCCc2cn3ccccc3n2)cc1` the “outcome” value was “inactive” and the cell number change was 6.49%. With `C[C@@H]1C=CC(=O)O[C@@H]1c1ccc(C(F)(F)F)cc1` the “lipid storage change, negative = inhibition” value was 16.1% (inactive) and the cell number change was 9.88%. In the case of `CCOC(=O)c1sc2nc(C)nc(SCC(=O)N(CC)C3CCS(=O)(=O)C3)c2c1C` (stereo unspecified), the “lipid storage change, negative = inhibition” value is reported as 1.68% (inactive) and the cell number change is reported as -1.32%. For `O=C1CCCc2ccccc2N1Cc1ccc(Cl)cc1`, the “lipid storage change, negative = inhibition” value was -16.9% (inactive) and the cell number change was -1.32%. In the case of `O=C(NNC(=O)c1ccccc1F)c1ccc(Cl)c(S(=O)(=O)N2CCOCC2)c1`, the “lipid storage change, negative = inhibition” value is reported as 0.713% (inactive) and the cell number change is reported as 4.79%. With `COc1cn(-c2ccccc2)nc1C(=O)Nc1ccccc1` the Potency was 0.92 µM (active) and the cell number change was 5.86%. With `O=C(CN1CCNC(=O)C1)NCCc1ccc(Cl)cc1Cl` the “lipid storage change, negative = inhibition” value was -25.2% (inactive) and the cell number change was -23.8%. For `CCC(=O)Nc1ccc(S(=O)(=O)Nc2c(NC)c3ccccc3oc2=O)cc1`, the Potency was 18.4 µM (active) and the cell number change was 8.07%. For `Cc1ccc(S(=O)(=O)Nc2cc(C(C)C)c(O)cc2C)cc1`, the “lipid storage change, negative = inhibition” value was 6.78% (inactive) and the cell number change was -20%. With `Cc1c(N=Cc2ccco2)c(=O)n(-c2ccccc2)n1C` the “lipid storage change, negative = inhibition” value was -7.2% (inactive) and the cell number change was 8.07%. For `Cc1cc(C)nc(NC(=O)c2c(Cl)cccc2Cl)n1`, the “outcome” value was “inactive” and the cell number change was 0.843%. With `CS(=O)(=O)NCCCCNc1ccc(C(F)(F)F)cc1[N+](=O)[O-]` the “lipid storage change, negative = inhibition” value was 3.4% (inactive) and the cell number change was 4.42%. In the case of `CCCCNC(=O)COC(=O)c1c2c(nc3ccccc13)CCC2`, the Potency is reported as 7.31 µM (active) and the cell number change is reported as 1.26%. In the case of `CC[C@@H](C)[C@@H](C(=O)N1CCN(C(=O)OC(C)(C)C)CC1)n1cc(CCCN=C(NC(=O)OC(C)(C)C)NC(=O)OC(C)(C)C)nn1`, the “lipid storage change, negative = inhibition” value is reported as -15.3% (inactive) and the cell number change is reported as -5.51%. With `CN1CCN(NC(=O)Nc2ccc(F)cc2)CC1` the “outcome” value was “inactive” and the cell number change was 17.8%. In the case of `O=C(COC(=O)C1CSC2(c3ccc(F)cc3)CCC(=O)N12)NC(=O)NC1CCCC1` (stereo unspecified), the “lipid storage change, negative = inhibition” value is reported as -22.5% (inactive) and the cell number change is reported as 8.51%. For `Cc1cnc(NC(=O)CCNC(=O)c2ccccc2Cl)s1`, the “lipid storage change, negative = inhibition” value was -19.1% (inactive). For `Cc1noc(C(=O)NCc2cccnc2)c1Cl`, the “lipid storage change, negative = inhibition” value was 1.19% (inactive) and the cell number change was 3.97%. In the case of `CCOC(=O)Nc1ccc2c(CN3CCN(S(=O)(=O)c4ccccc4)CC3)cc(=O)oc2c1`, the “lipid storage change, negative = inhibition” value is reported as 4.48% (inactive) and the cell number change is reported as 3.64%. In the case of `O=C(NCC1CCCN(C(=O)Cc2ccccc2Cl)C1)c1ccc(F)cc1` (stereo unspecified), the “outcome” value is reported as “inactive” and the cell number change is reported as 17.2%. With `Cc1nnnn1/C(=C\c1ccccc1)C(=O)OCC(=O)NC(C)(C)C` the Potency was 4.11 µM (active) and the cell number change was -11.4%. In the case of `CC(C)(C)NC(=O)COC(=O)c1ccccc1Oc1ccccc1`, the “lipid storage change, negative = inhibition” value is reported as 8.37% (inactive). With `Cc1cc(C(=O)OCC(=O)Nc2cccc(S(=O)(=O)N(C)C)c2)c2ccccc2n1` the “lipid storage change, negative = inhibition” value was -9.59% (inactive) and the cell number change was -13.9%. In the case of `CC(C)(C)NC(=O)COC(=O)C1c2ccccc2Oc2ccccc21`, the “lipid storage change, negative = inhibition” value is reported as 22.1% (inactive) and the cell number change is reported as -10.4%. For `CN(C)S(=O)(=O)c1cccc(NC(=O)CSc2nnnn2-c2ccccc2)c1`, the “lipid storage change, negative = inhibition” value was -9.83% (inactive) and the cell number change was -3.51%. With `CC(=O)c1ccccc1NC(=O)COC(=O)c1c(C)nn(-c2ccccc2)c1C` the “lipid storage change, negative = inhibition” value was 0.367% (inactive) and the cell number change was -19.3%. For `NS(=O)(=O)c1cccc(NC(=O)COC(=O)C2(c3cccc(F)c3)CCCC2)c1`, the “lipid storage change, negative = inhibition” value was 14.4% (inactive) and the cell number change was -1.45%. In the case of `CN(C)S(=O)(=O)c1cccc(NC(=O)COC(=O)CNC(=O)c2ccccc2F)c1`, the “outcome” value is reported as “inactive”. For `Cc1nnnn1/C(=C\c1ccccc1)C(=O)OCC(=O)Nc1cccc(S(=O)(=O)N(C)C)c1`, the Potency was 3.66 µM (active) and the cell number change was -25%. With `CN(C)S(=O)(=O)c1cccc(NC(=O)COC(=O)C2(c3ccccc3F)CCCC2)c1` the Potency was 8.2 µM (active) and the cell number change was -25.4%. In the case of `CC(=O)c1ccccc1NC(=O)COC(=O)c1ccccc1NC(=O)c1ccccc1`, the “lipid storage change, negative = inhibition” value is reported as -2.12% (inactive) and the cell number change is reported as -15%. For `CC(=O)c1ccccc1NC(=O)COC(=O)/C(=C/c1ccccc1)n1nnnc1C`, the Potency was 7.31 µM (active) and the cell number change was -27.9%. In the case of `COc1ccc(C2N(c3ccc4c(c3)OCCO4)C(=O)C2(F)F)cc1OC` (stereo unspecified), the “lipid storage change, negative = inhibition” value is reported as -8.57% (inactive) and the cell number change is reported as -17.8%. With `Cc1c(Cl)cccc1NC(=O)NCc1ccc(F)cc1` the “lipid storage change, negative = inhibition” value was -7.7% (inactive) and the cell number change was 3.73%. In the case of `COc1cccc(-c2noc(C3CCCN(C(=O)c4cccc(F)c4)C3)n2)c1` (stereo unspecified), the “outcome” value is reported as “inactive” and the cell number change is reported as -8.07%. With `CCOc1ccc(N(CC(=O)Nc2ccc(C)c(C)c2)S(=O)(=O)c2c(C)[nH]c(=O)[nH]c2=O)cc1` the “lipid storage change, negative = inhibition” value was 17.7% (inactive) and the cell number change was 10.2%. With `CCC(C)NC(=O)C(=O)NCc1ccncc1` (stereo unspecified) the “lipid storage change, negative = inhibition” value was 0.0372% (inactive) and the cell number change was -9.14%. In the case of `CCc1ccc2oc(C(=O)N3CCN(C)CC3)cc(=O)c2c1`, the “lipid storage change, negative = inhibition” value is reported as 5.21% (inactive) and the cell number change is reported as 14.4%. For `CC1C/C(=C/c2cccs2)C(=O)/C(=C/c2cccs2)C1` (stereo unspecified), the “lipid storage change, negative = inhibition” value was 0.0093% (inactive) and the cell number change was -17.9%. For `O=C1/C(=C/c2cccnc2)CCC/C1=C\c1cccnc1`, the Potency was 14.6 µM (active) and the cell number change was -13.8%. For `O=C1/C(=C/c2cccnc2)Cc2ccc(Cl)cc21`, the “lipid storage change, negative = inhibition” value was 23.8% (inactive) and the cell number change was 24.8%. For `O=C1/C(=C/c2cccnc2)CC/C1=C\c1cccnc1`, the “lipid storage change, negative = inhibition” value was 6.31% (inactive) and the cell number change was -4.02%. With `CC1C/C(=C\c2cccnc2)C(=O)/C(=C/c2cccnc2)C1` (stereo unspecified) the Potency was 5.17 µM (active) and the cell number change was -29%. In the case of `CC(C)/C=C1\CC/C(=C\c2cccnc2)C1=O`, the “lipid storage change, negative = inhibition” value is reported as 0.736% (inactive) and the cell number change is reported as -13.9%. In the case of `CN(C)c1cccc(C(=O)NNC(=O)NC2CCCCC2)c1`, the “lipid storage change, negative = inhibition” value is reported as 0.926% (inactive) and the cell number change is reported as -5.42%. With `Cc1cccc2cc(CN(CC3CCCO3)S(=O)(=O)c3ccccc3)c3nnnn3c12` (stereo unspecified) the “outcome” value was “inactive” and the cell number change was 3.31%. In the case of `CC(CC(=O)Nc1cccc(F)c1)S(=O)(=O)c1ccc2c(c1)NC(=O)CO2` (stereo unspecified), the “outcome” value is reported as “inactive” and the cell number change is reported as 6.92%.
